TRPV1 agonist – HTS Assay for Compounds that Act as Agonists of the Vanilloid Receptor 1 | Transient receptor potential cation channel subfamily V member 1 (Homo sapiens), Q8NER1 | TRPV1-expressing cells, Fluo-8 calcium influx, agonist mode | activation, % at 8.33 µM | actives 0.19% (n = 320,000) | AID 540275, 2011; in the data active means activation above about 80%; inconclusive means between about 30% and that limit; further: 0% is about no effect
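Cells expressing TRPV1 were dye-loaded with Fluo-8 and read kinetically: 10 s baseline, 3 min after compound (agonist portion), then 2 min after EC20 capsaicin (allosteric enhancer portion). Calcium-bound dye fluorescence at 480/520 nm.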
hERG WT inh – qHTS for Inhibitors of KCHN2 3.1: Wildtype qHTS; Voltage-gated inwardly rectifying potassium channel KCNH2 (Homo sapiens), Q12809; U2OS, BacMam KCNH2, thallium flux FluxOr; hits give low values; activity change, % at 1.84 µM; actives 0.37% (n = 340,000); AID 720551, 2013;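 active means maximum activity change below -70%; inconclusive means maximum activity change between -70% and -50%; inactive means maximum activity change above -50%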; further: on the % scale 0 is the no-effect control and ±100 the full control effect
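U2OS cells were transduced with wild-type KCNH2 virus (2.03 x 10^8 / mL) for 4 h at room temperature, then cultured overnight at 37 C. Thallium flux was read with FluxOr dye. Rate constants were normalized to DMSO controls.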
KCNH2 3.1 block – qHTS for Inhibitors of KCHN2 3.1: Mutant qHTS; U2OS KCNH2 3.1, thallium flux FluxOr; hits give low values; activity change, % (tested at about 1.8 µM); Potassium voltage-gated channel subfamily H member 2, brain isoform KCNH2 3.1 (human); actives 0.95% (n = 340,000);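 active means maximum activity change below -70%; inconclusive means maximum activity change from -70% to -50%; inactive means maximum activity change above -50%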;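 further: thallium influx rate constant from kinetic fluorescence after stimulation buffer; on the % scale 0 is the no-effect control and ±100 the full control effect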
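Channel expression came from 3.1 mutant virus (1.77 x 10^8 /mL) applied to suspended U2OS cells for 4 h. Flux was tracked with FluxOr dye plus Red40 quencher, and kinetic rate constants normalized to controls.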
TRPV1 potentiator – HTS Assay for Compounds that Act as Potentiators of the Vanilloid Receptor 1; potentiation, % at 8.33 µM; TRPV1-expressing cells, Fluo-8 calcium influx, capsaicin EC20 potentiation; AID 540277, 2011; Transient receptor potential cation channel subfamily V member 1 (Homo sapiens), Q8NER1; actives 0.02% (n = 320,000); in the data active means potentiation above about 80%; inconclusive means between about 30% and that limit; further: 0% is about no effect
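Cells expressing TRPV1 were dye-loaded with Fluo-8 and read kinetically: 10 s baseline, 3 min after compound (agonist portion), then 2 min after EC20 capsaicin (allosteric enhancer portion). Calcium-bound dye fluorescence at 480/520 nm.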
* hit, by the source's call; ? = inconclusive; nt = not tested or not shown; ! = not confirmed by another sample. The list is not random: actives were taken first. Their share in the collection is about 1.3%.

SMILES	TRPV1 agonist	hERG WT inh	KCNH2 3.1 block	TRPV1 potentiator
Cc1ccc(S(=O)(=O)N(C)Cc2cc3cc(C)ccc3[nH]c2=O)cc1	4	-3	-117*	-4
O=S(=O)(c1ccccc1)N1CCN(c2ccnc3cc(Cl)ccc23)CC1	7	-10	?	2
Cc1cc(C)nc(NS(=O)(=O)c2ccc(NS(=O)(=O)c3ccsc3)cc2)n1	10	3	-89*	3
O=S1(=O)CCOC(CO)CN1Cc1ccc(Cl)c(Cl)c1 (stereo unspecified)	nt	-11	-3	nt
O=C(Nc1cccc(-n2cnnn2)c1)c1ccoc1COc1ccc(Cl)cc1	?	?	-74*	12
COC(=O)c1ccc(CNC(=O)COC(=O)CCC2CCCC2)cc1	84*	-4	2	-27
Cc1sc2ncnc(N3CCCCC3)c2c1C	26	6	-8	-16
CCOC(=O)N1CCN(S(=O)(=O)c2cc([N+](=O)[O-])ccc2C)CC1	8	22	8	-13
CC(=O)c1sc2nsc(SCCN3CCOCC3)c2c1N	14	-2	8	-23
Cc1ccc(NC(=S)Nc2cccc3cnccc23)c(C)c1	0	1	3	-7
c1ccc(-c2csc(N3CCCCCC3)n2)cc1	7	15	-15	-21
CC(C)(C)c1cc(NC(=O)c2cccc(S(=O)(=O)N3CCOCC3)c2)no1	80*	14	4	-7
COc1ccccc1-c1c(C)nn2c(N3CCCCCC3)cc(C)nc12	26	-250*	11	-6
Fc1c(CSC(=S)N2CCOCC2)cccc1CSC(=S)N1CCOCC1	2	-152*	-196*	-10
O=C1CC(c2ccco2)CC2=C1C(c1ccc(O)cc1)n1nc(C(F)(F)F)nc1N2 (stereo unspecified)	1	nt	nt	12
O=C(C1=C[C@@H](c2ccccc2)C[C@@H](OCc2ccc(CO)cc2)O1)N1CCCCCCC1	88*	-4	30	-27
CCOC(=O)c1ccc(N2N=C(C)/C(=C/C=C/c3ccco3)C2=O)cc1	2	-9	12	-14
CCOc1ccc(S(=O)(=O)N2CCN(C(=O)c3ccccc3Cc3ccccc3)CC2)cc1	1	1	-12	0
COc1ccc(CN(C)C(=O)COC(=O)c2ccc(-c3ccccc3)cc2)c(OC)c1OC	0	-2	-4	17
COC(=O)C1=C(C)NC(C)=C(C(=O)OC)C1C(=O)OCC(=O)c1ccc(Br)cc1	-6	-3	-8	6
CCOc1ccccc1N1CCN(C(=O)c2ccc(NS(=O)(=O)c3ccc4[nH]c(=O)[nH]c4c3)cc2)CC1	4	2	14	-3
CCN1CCN(c2ccc(S(=O)(=O)N3CCCCC3)cc2NC(=O)COc2ccc(F)cc2Cl)CC1	18	-1	-80*	-2
CC1Cc2cc(S(=O)(=O)N3CCC(C(=O)N(C)Cc4ccccc4)CC3)ccc2N1C(=O)C1CC1 (stereo unspecified)	0	6	3	-1
Cc1ccc(S(=O)(=O)N2CCN(C(=O)COC(=O)c3ccc(Cl)nc3)CC2)c(C)c1	-6	-162*	-18	5
Cc1cccc(-c2noc(CCC(=O)Nc3ccc(C(N)=O)cc3)n2)c1	81*	-8	-8	4
SMILES	TRPV1 agonist	hERG WT inh	KCNH2 3.1 block	TRPV1 potentiator
Cc1cc(Cl)ccc1OC(C)C(=O)Nc1ccc([N+](=O)[O-])cn1 (stereo unspecified)	7	-125*	-94*	4
CCCOc1ccc(/C(CC)=N/NC(=O)C2(C)CC2(Br)Br)cc1 (stereo unspecified)	28	6	-77*	-9
COc1ccc(S(=O)(=O)Nc2cccc(S(=O)(=O)N(C)C)c2)cc1[N+](=O)[O-]	nt	-4	13	nt
CCCCCCN1C=C/C(=C\C=C(C#N)C#N)c2ccccc21	-3	-148*	-105*	-9
O=C(Nc1ccc(N2CCN(C(=O)c3ccco3)CC2)c(Cl)c1)c1cc2ccccc2o1	8	-24	-113*	1
COc1ccc(CC(=O)Nc2cccc(S(=O)(=O)N3CCOCC3)c2)cc1OC	?	15	5	-10
CCN(CC)S(=O)(=O)c1cccc(C(=O)Nc2cc(C)cc(C)c2)c1	-1	7	-1	4
O=C(NC1c2ccccc2Oc2ccccc21)c1ccc([N+](=O)[O-])cc1	nt	?	-100*	nt
CC(C)(C)c1ccc(C(=O)NC(=S)N2CCCCCC2)cc1	?	-37	1	-9
O=C(Nc1ccccc1)c1ccc(NC2CCCCC2)c(S(=O)(=O)N2CCOCC2)c1	86*	1	-15	15
CCCc1nnc(SCC(=O)Nc2nnc(CC)s2)n1CC1CCCO1 (stereo unspecified)	1	5	16	-1
CSc1ccc(CN2CCC(n3nccc3NC(=O)CCCc3ccccc3)CC2)cc1	5	-112*	-114*	5
CC(C)(C)c1ccccc1NC(=O)CN1C(=O)NC2(CCCCCC2)C1=O	4	-170*	2	-6
COc1ccc2c(COC(=O)[C@@H]3CCCN3S(=O)(=O)c3ccc(Cl)cc3)cc(=O)oc2c1	5	16	-8	3
CCOC(=O)[C@H]1[C@H]2COc3ccc(Cl)cc3[C@@H]2N2C(=O)c3ccccc3NC(=O)[C@@]12C	?	9	4	1
Cc1cccc(NS(=O)(=O)c2ccc(C)c(C(=O)NCC(c3cccs3)N(C)C)c2)c1 (stereo unspecified)	2	-4	-9	12
OCC1(CCOc2ccccc2)CCN(C2Cc3ccccc3C2)CC1	0	15	-77*	10
c1ccc(-c2ccncn2)cc1	nt	2	12	nt
Cc1ccccc1OCc1n(CC(=O)OC2CC(C)CCC2C(C)C)c2ccccc2[n+]1C (stereo unspecified)	4	-82*!	-10	-1
O=C(NCCc1nc2ccccc2[nH]1)/C(=C/c1ccc2c(c1)OCO2)NC(=O)c1ccc(Cl)cc1Cl	6	-165*	-107*	2
CC1CN(C(=O)CN2C(=O)NC3(CCCCCC3)C2=O)CC(C)O1 (stereo unspecified)	-1	0	-90*	-4
CNC(=O)c1csc(-c2ccc(Cl)cc2)n1	84*	1	-3	-21
Cc1noc(C)c1S(=O)(=O)N1CCN(c2ccccc2)CC1	3	0	9	-11
CC(CC(=O)NCCc1ccc(Cl)cc1)S(=O)(=O)c1ccc2c(c1)NC(=O)CO2 (stereo unspecified)	18	3	-8	-5
COc1ccc(CNC(=O)C2CCN(S(=O)(=O)c3ccc(N4CCCC4=O)cc3)CC2)cc1	nt	4	8	nt

Source: PubChem
